Results filed as inconclusive are left out. Active and inactive are the calls of the source. Calls come from the whole dose curve; as a rule, active = well fitted curve in the direction sought with a large enough effect in the repeat runs; inconclusive = weak or mixed curves; inactive = no such curve, though single readings can be large; an effect the other way counts as inactive or inconclusive.
How the values were obtained:
[1] = qHTS RealTime-Glo MT Cell Viability Assay in HepG2 cells - 40 hour (AID 1224870); note: nearly all actives have a fitted effect of over 50% in size
In short: (§1)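 Real-time viability: cells seeded at 600 per well together with NanoLuc and cell-permeant prosubstrate, compounds added after 5 h incubation. Luminescence tracked at 0, 8, 16, 24, 32 and 40 h of exposure.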

[2] = A CellTox Green Cytotoxicity Assay to monitor cytotoxicity in HEK293 cells - 40 hour (AID 1224871); note: nearly all actives have a fitted effect of over 45% in size
In short: (§2)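 Fluorescence intensity, read at 0, 8, 16, 24, 32 and 40 h of compound treatment, reflected dye binding to DNA of dead HEK293 cells; compounds (23 nL, DMSO) were added 5 h after plating cells with reagent.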

[3] = qHTS RealTime-Glo MT Cell Viability Assay in HEK293 cells - 16 hour (AID 1224872); note: top concentration of the series differs between compounds; nearly all actives have a fitted effect of over 50% in size
In short: (§3)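 Viability tracked continuously by luminescence as live cells reduce a prosubstrate for NanoLuc; HEK293 cells preincubated 5 h, compound-treated at 37 C, and read at 0, 8, 16, 24, 32 and 40 h.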

[4] = qHTS RealTime-Glo MT Cell Viability Assay in HepG2 cells - 8 hour (AID 1224873); note: nearly all actives have a fitted effect of over 55% in size
In short: as §1

[5] = qHTS RealTime-Glo MT Cell Viability Assay in HEK293 cells - 40 hour (AID 1224874); details: RealTime-Glo luminescence; max response: active compounds read low; note: nearly all actives have a fitted effect of over 50% in size
In short: (§4)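 Viable HEK293 cells reduce a cell-permeant prosubstrate; the product diffuses out and is consumed by NanoLuc in the medium to give light. Compounds went in after a 5 h incubation and plates were read over the treatment course.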

[6] = A CellTox Green Cytotoxicity Assay to monitor cytotoxicity in HEK293 cells - 24 hour (AID 1224875); note: series mostly up to about 77 µM; nearly all actives have a fitted effect of over 45% in size
In short: as §2

[7] = A CellTox Green Cytotoxicity Assay to monitor cytotoxicity in HepG2 cells - 16 hour (AID 1224876); note: nearly all actives have a fitted effect of over 45% in size
In short: (§5)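 Using 1536-well format, dye-containing HepG2 suspension was seeded, allowed 5 h at 37 C/5% CO2, dosed by pintool with compounds, positive and negative controls, and imaged for fluorescence across 40 h.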

[8] = qHTS RealTime-Glo MT Cell Viability Assay in HepG2 cells - 32 hour (AID 1224877); note: nearly all actives have a fitted effect of over 55% in size
In short: (§6)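 Viability was tracked continuously by NanoLuc luminescence from prosubstrate reduced by living HepG2 cells, at successive time points over 40 h of compound exposure. Cells with reagent were preincubated 5 h at 37 °C before compound addition.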

[9] = A CellTox Green Cytotoxicity Assay to monitor cytotoxicity in HepG2 cells - 24 hour (AID 1224878); note: nearly all actives have a fitted effect of over 45% in size
In short: as §5

[10] = A CellTox Green Cytotoxicity Assay to monitor cytotoxicity in HepG2 cells - 40 hour (AID 1224879); note: nearly all actives have a fitted effect of over 40% in size
In short: as §5

[11] = qHTS RealTime-Glo MT Cell Viability Assay in HEK293 cells - 0 hour (AID 1224880)
In short: as §4

[12] = A CellTox Green Cytotoxicity Assay to monitor cytotoxicity in HEK293 cells - 32 hour (AID 1224881); note: nearly all actives have a fitted effect of over 40% in size
In short: as §2

[13] = A CellTox Green Cytotoxicity Assay to monitor cytotoxicity in HepG2 cells - 0 hour (AID 1224882); note: nearly all actives have a fitted effect of over 35% in size
In short: as §5

[14] = A CellTox Green Cytotoxicity Assay to monitor cytotoxicity in HepG2 cells - 32 hour (AID 1224883); note: nearly all actives have a fitted effect of over 50% in size
In short: as §5

[15] = A CellTox Green Cytotoxicity Assay to monitor cytotoxicity in HEK293 cells - 8 hour (AID 1224884); note: nearly all actives have a fitted effect of over 35% in size
In short: as §2

[16] = qHTS RealTime-Glo MT Cell Viability Assay in HepG2 cells - 16 hour (AID 1224885); note: nearly all actives have a fitted effect of over 50% in size
In short: as §6

[17] = qHTS RealTime-Glo MT Cell Viability Assay in HEK293 cells - 24 hour (AID 1224886)
In short: as §3

[18] = qHTS RealTime-Glo MT Cell Viability Assay in HEK293 cells - 8 hour (AID 1224887)
In short: as §4

[19] = A CellTox Green Cytotoxicity Assay to monitor cytotoxicity in HEK293 cells - 16 hour (AID 1224888); note: nearly all actives have a fitted effect of over 35% in size
In short: as §2

[20] = qHTS RealTime-Glo MT Cell Viability Assay in HepG2 cells - 0 hour (AID 1224889); note: nearly all actives have a fitted effect of over 50% in size
In short: as §6
% is set by controls: 0 for no effect and ±100 for the full control effect.

N#Cc1ccc(C2CCCc3cncn32)cc1 (stereo unspecified)
inactive: Potency [1] | Potency [2] | Potency [3] | Potency [4] | max response [5] 8.46% | Potency [6] | Potency [7] | Potency [8] | Potency [9] | Potency [10] | Potency [11] | Potency [12] | Potency [13] | Potency [14] | Potency [15] | Potency [16] | Potency [17] | Potency [18] | Potency [19] | Potency [20]

Cn1cc(S(C)=O)c(=O)c2ccc(F)cc21 (stereo unspecified)
inactive: Potency [1] | Potency [2] | Potency [3] | Potency [4] | max response [5] -13.8% | Potency [6] | Potency [7] | Potency [8] | Potency [9] | Potency [10] | Potency [11] | Potency [12] | Potency [13] | Potency [14] | Potency [15] | Potency [16] | Potency [17] | Potency [18] | Potency [20]

CCn1nc(C(=O)O)c(=O)c2cc3c(cc21)OCO3
inactive: Potency [1] | Potency [2] | Potency [3] | Potency [4] | max response [5] 4.37% | Potency [6] | Potency [7] | Potency [8] | Potency [9] | Potency [10] | Potency [11] | Potency [12] | Potency [13] | Potency [14] | Potency [15] | Potency [16] | Potency [17] | Potency [18] | Potency [19] | Potency [20]

O=C(O)c1ccccc1OP(=O)(O)O
inactive: Potency [1] | Potency [2] | Potency [3] | Potency [4] | max response [5] -0.358% | Potency [6] | Potency [7] | Potency [8] | Potency [9] | Potency [10] | Potency [11] | Potency [12] | Potency [13] | Potency [14] | Potency [15] | Potency [16] | Potency [17] | Potency [18] | Potency [19] | Potency [20]

COc1c(N2C[C@@H]3CCCN[C@@H]3C2)c(F)cc2c(=O)c(C(=O)O)cn(C3CC3)c12
inactive: Potency [1] | Potency [2] | Potency [3] | Potency [4] | max response [5] -3.41% | Potency [6] | Potency [7] | Potency [8] | Potency [9] | Potency [10] | Potency [11] | Potency [12] | Potency [13] | Potency [14] | Potency [15] | Potency [16] | Potency [17] | Potency [18] | Potency [19] | Potency [20]

N=C(N)c1ccccc1
inactive: Potency [1] | Potency [2] | Potency [3] | Potency [4] | max response [5] -0.53% | Potency [6] | Potency [7] | Potency [8] | Potency [9] | Potency [10] | Potency [11] | Potency [12] | Potency [13] | Potency [14] | Potency [15] | Potency [16] | Potency [17] | Potency [18] | Potency [20]

FC(F)OC(Cl)C(F)(F)F (stereo unspecified)
inactive: Potency [1] | Potency [2] | Potency [3] | Potency [4] | max response [5] 5.59% | Potency [6] | Potency [7] | Potency [8] | Potency [9] | Potency [10] | Potency [11] | Potency [12] | Potency [13] | Potency [14] | Potency [15] | Potency [16] | Potency [17] | Potency [18] | Potency [19] | Potency [20]

CO/N=C(/C(=O)N[C@@H]1C(=O)N2C(C(=O)OCOC(=O)C(C)(C)C)=C(C)CS[C@H]12)c1csc(N)n1
inactive: Potency [1] | Potency [2] | Potency [3] | Potency [4] | max response [5] 3.21% | Potency [6] | Potency [7] | Potency [8] | Potency [9] | Potency [10] | Potency [11] | Potency [12] | Potency [13] | Potency [14] | Potency [15] | Potency [16] | Potency [17] | Potency [18] | Potency [20]

COc1nc(N)nc2c1ncn2[C@@H]1O[C@H](CO)[C@@H](O)[C@@H]1O
inactive: Potency [1] | Potency [2] | Potency [3] | Potency [4] | max response [5] 14.1% | Potency [6] | Potency [7] | Potency [8] | Potency [9] | Potency [10] | Potency [11] | Potency [12] | Potency [14] | Potency [15] | Potency [16] | Potency [17] | Potency [18] | Potency [19] | Potency [20]

CCc1nccnc1CC
inactive: activity change, negative = cytotoxic [1] -2.15% [at 15.8 µM] | Potency [2] | activity change, negative = cytotoxicity [3] 5.29% [at 15.8 µM] | viability change, negative = cytotoxic [4] 1.16% [at 15.8 µM] | max response [5] 3.61% | activity change [6] -5.25% [at 15.8 µM, active compounds read high] | cytotoxicity increase [7] 1.53% [at 15.8 µM] | activity change, negative = cytotoxic [8] -1.59% [at 15.8 µM] | cytotoxicity [9] 0.289% [at 15.8 µM] | cytotoxicity increase [10] 0.942% [at 15.8 µM] | activity change, negative = cytotoxicity [11] -3.54% [at 15.8 µM] | Potency [12] | cytotoxicity increase [14] 4.25% [at 15.8 µM] | cytotoxicity increase [15] -4.27% [at 15.8 µM] | activity change, negative = cytotoxic [16] -1.18% [at 15.8 µM] | activity change, negative = cytotoxicity [17] 6.29% [at 15.8 µM] | activity change, negative = cytotoxicity [18] -0.69% [at 15.8 µM] | activity change [19] -4.2% [at 15.8 µM, active compounds read high] | activity change, negative = cytotoxicity [20] -0.513% [at 15.8 µM]

Oc1ccc(C2CNCCc3c2cc(O)c(O)c3Cl)cc1 (stereo unspecified)
inactive: Potency [1] | Potency [2] | Potency [3] | Potency [4] | max response [5] -10.9% | Potency [6] | Potency [7] | Potency [8] | Potency [9] | Potency [10] | Potency [11] | Potency [12] | Potency [13] | Potency [14] | Potency [15] | Potency [16] | Potency [17] | Potency [18] | Potency [20]

CCOC(=O)[C@H](CCc1ccccc1)N[C@@H](C)C(=O)N1[C@H](C(=O)O)C[C@@H]2CCC[C@@H]21
inactive: Potency [1] | Potency [2] | Potency [3] | Potency [4] | max response [5] 6.09% | Potency [6] | Potency [7] | Potency [8] | Potency [9] | Potency [10] | Potency [11] | Potency [12] | Potency [13] | Potency [14] | Potency [15] | Potency [16] | Potency [17] | Potency [18] | Potency [20]

Cc1c(NC(C)C)c(=O)n(-c2ccccc2)n1C
inactive: Potency [1] | Potency [2] | Potency [3] | Potency [4] | max response [5] 2.55% | Potency [6] | Potency [7] | Potency [8] | Potency [9] | Potency [10] | Potency [11] | Potency [12] | Potency [14] | Potency [15] | Potency [16] | Potency [17] | Potency [18] | Potency [19] | Potency [20]

FC1(F)C(F)(F)C(F)(F)C2(F)C(F)(F)C(F)(F)C(F)(F)C(F)(F)C2(F)C1(F)F (stereo unspecified)
inactive: Potency [1] | Potency [2] | Potency [3] | Potency [4] | max response [5] 1.37% | Potency [6] | Potency [7] | Potency [8] | Potency [9] | Potency [10] | Potency [11] | Potency [12] | Potency [13] | Potency [14] | Potency [15] | Potency [16] | Potency [17] | Potency [19] | Potency [20]

From PubChem BioAssay (Tox21)
